The record followed here is PubChem BioAssay (EPA / NIEHS).

Read-out in experiment [1]: Interferon-gamma inducible Protein 10 (IP10), CXCL10 (gene 3627)
Briefly: BSK_hDFCGF_IP10: BioMAP Diversity Plus: hDFCGF Assay for Interferon-gamma inducible Protein 10 (IP10) Biomarker Activity (AID 2283053). To be noted: primary human foreskin fibroblasts; actives raise or lower the signal. An outline of the steps:
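Human foreskin fibroblast primary cells (hDFCGF system) were dosed with chemical and assayed at 24 h; IP-10 measured by ELISA. Activity fitted bidirectionally relative to DMSO negative control as baseline.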

Read-out in experiment [2]: Urokinase-type plasminogen activator receptor (uPAR), PLAUR (gene 5329)
Briefly: BSK_CASM3C_uPAR: BioMAP Diversity Plus: CASM3C Assay for Urokinase-type plasminogen activator receptor (uPAR) Biomarker Activity (AID 2283054).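 Also: cell-surface uPAR protein level quantified by ELISA.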 Conditions: primary human coronary artery smooth muscle cells; actives raise or lower the signal.

Read-out in experiment [3]: Vascular cell adhesion molecule 1 (VCAM1), VCAM1 (gene 7412)
Description: BSK_CASM3C_VCAM1: BioMAP Diversity Plus: CASM3C Assay for Vascular cell adhesion molecule 1 (VCAM1) Biomarker Activity (AID 2283055).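 Also: VCAM-1 protein level quantified by ELISA on the cells.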 To be noted: primary human coronary artery smooth muscle cells; actives raise or lower the signal.

Read-out in experiment [4]: Epidermal growth factor receptor (EGFR), EGFR (gene 1956)
Description: BSK_hDFCGF_EGFR: BioMAP Diversity Plus: hDFCGF Assay for Epidermal growth factor receptor (EGFR) Biomarker Activity (AID 2283057). To be noted: primary human foreskin fibroblasts; actives raise or lower the signal. An outline of the steps:
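Primary human foreskin fibroblasts were exposed to compound for 24 h, after which cell-surface EGFR was quantified by ELISA. Activity was fitted bidirectionally against the DMSO negative control as baseline.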

Read-out in experiment [5]: Interleukin-8 (IL8), CXCL8 (gene 3576)
Description: BSK_hDFCGF_IL8: BioMAP Diversity Plus: hDFCGF Assay for Interleukin-8 (IL8) Biomarker Activity (AID 2283058). Conditions: primary human foreskin fibroblasts; actives raise or lower the signal. The gist of the method:
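ELISA read-out of IL-8 from primary human foreskin fibroblast cultures taken 24 h after dosing; values are bidirectional fits relative to DMSO vehicle.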

Experiment [6] is described as follows: BSK_hDFCGF_Proliferation: Cell Proliferation Assessment in the BioMAP Diversity Plus: hDFCGF Assay (AID 2283059).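 Also: curves fitted for both rise and fall of signal versus DMSO baseline.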 To be noted: primary human foreskin fibroblasts. An outline of the steps:
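This proliferation readout used SRB total-protein staining of human foreskin fibroblasts […], normalized to DMSO with bidirectional curve fitting.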

Read-out in experiment [7]: Macrophage colony-stimulating factor (MCSF), CSF1 (gene 1435)
Description: BSK_hDFCGF_MCSF: BioMAP Diversity Plus: hDFCGF Assay for Macrophage colony-stimulating factor (MCSF) Biomarker Activity (AID 2283060). To be noted: primary human foreskin fibroblasts; actives raise or lower the signal. An outline of the steps:
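ELISA read-out of M-CSF in human dermal foreskin fibroblast cultures, 24 h after chemical dosing; gain or loss of signal fitted bidirectionally relative to DMSO baseline.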

Experiment [8] in a line: BSK_hDFCGF_SRB: Viability Assessment in the BioMAP Diversity Plus: hDFCGF Assay (AID 2283061).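 Also: cells exposed to compound for 24 h before the read.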 To be noted: primary human foreskin fibroblasts. An outline of the steps:
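Primary human foreskin fibroblasts; 24 h post-dose; fixed 10% TCA, stained 0.1% SRB, A560 read; total protein as overt cytotoxicity measure; curves fit bidirectionally vs DMSO control.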

Read-out in experiment [9]: TIMP metallopeptidase inhibitor 1 (TIMP1), TIMP1 (gene 7076)
Description: BSK_hDFCGF_TIMP1: BioMAP Diversity Plus: hDFCGF Assay for TIMP metallopeptidase inhibitor 1 (TIMP1) Biomarker Activity (AID 2283062). To be noted: primary human foreskin fibroblasts; actives raise or lower the signal. An outline of the steps:
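ELISA readout of TIMP-1 from human dermal foreskin fibroblast cultures 24 h post-dosing. Curves were fitted in both directions against DMSO baseline, with SRB total-protein staining in parallel cultures as a cytotoxicity check.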

Read-out in experiment [10]: Monokine induced gamma interferon (MIG), CXCL9 (gene 4283)
Briefly: BSK_hDFCGF_MIG: BioMAP Diversity Plus: hDFCGF Assay for Monokine induced gamma interferon (MIG) Biomarker Activity (AID 2283063). To be noted: primary human foreskin fibroblasts; actives raise or lower the signal. The gist of the method:
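Fibroblasts (human foreskin, primary) dosed, 24 h, MIG by ELISA; fit bidirectional vs DMSO.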

Read-out in experiment [11]: Matrix Metallopeptidase 1 (MMP1), MMP1 (gene 4312)
Description: BSK_hDFCGF_MMP1: BioMAP Diversity Plus: hDFCGF Assay for Matrix Metallopeptidase 1 (MMP1) Biomarker Activity (AID 2283064). Conditions: primary human foreskin fibroblasts; actives raise or lower the signal. An outline of the steps: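 Primary human foreskin fibroblasts exposed to chemicals for 24 h; MMP1 measured by ELISA. Cytotoxicity tracked by SRB staining in parallel cultures; bidirectional fit relative to DMSO.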

Read-out in experiment [12]: Vascular cell adhesion molecule 1 (VCAM1), VCAM1 (gene 7412)
Description: BSK_hDFCGF_VCAM1: BioMAP Diversity Plus: hDFCGF Assay for Vascular cell adhesion molecule 1 (VCAM1) Biomarker Activity (AID 2283065).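 As to AC50: VCAM-1 protein level quantified by ELISA after 24 h chemical exposure.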 To be noted: primary human foreskin fibroblasts; actives raise or lower the signal. The gist of the method:
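ELISA read-out of VCAM-1 on human skin fibroblasts, 24 h post-dose; gain or loss of signal fitted bidirectionally against DMSO baseline.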

Read-out in experiment [13]: Plasminogen activator inhibitor-1 (PAI1), SERPINE1 (gene 5054)
Briefly: BSK_hDFCGF_PAI1: BioMAP Diversity Plus: hDFCGF Assay for Plasminogen activator inhibitor-1 (PAI1) Biomarker Activity (AID 2283066). To be noted: primary human foreskin fibroblasts; actives raise or lower the signal. The gist of the method:
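Human foreskin fibroblasts in the hDFCGF system were dosed with compound for 24 h; PAI-1 was quantified by ELISA. Bidirectional curve fitting used DMSO as negative control and baseline.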

Read-out in experiment [14]: Intercellular Adhesion Molecule 1 (ICAM1), ICAM1 (gene 3383)
Briefly: BSK_KF3CT_ICAM1: BioMAP Diversity Plus: KF3CT Assay for Intercellular Adhesion Molecule 1 (ICAM1) Biomarker Activity (AID 2283067). Conditions: primary human keratinocytes with fibroblasts; actives raise or lower the signal. An outline of the steps:
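ELISA readout of ICAM-1; KF3CT human skin co-culture (keratinocytes + foreskin fibroblasts), 24 h post-dose; gain/loss fit vs DMSO baseline.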

Read-out in experiment [15]: Interferon-gamma inducible Protein 10 (IP10), CXCL10 (gene 3627)
Briefly: BSK_KF3CT_IP10: BioMAP Diversity Plus: KF3CT Assay for Interferon-gamma inducible Protein 10 (IP10) Biomarker Activity (AID 2283068). Conditions: primary human keratinocytes with fibroblasts; actives raise or lower the signal. The gist of the method:
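Signal is secreted/surface IP-10 by ELISA in a human primary skin co-culture of keratinocytes and foreskin fibroblasts, taken 24 h post-dosing; DMSO served as negative control.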

Experiment [16] can be described thus: BSK_KF3CT_SRB: Viability Assessment in the BioMAP Diversity Plus: KF3CT Assay (AID 2283069).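 Also: total protein by sulforhodamine B staining as a cytotoxicity measure; read 24 h after compound addition.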 Conditions: primary human keratinocytes with fibroblasts. An outline of the steps:
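Human keratinocyte and foreskin fibroblast co-culture exposed to chemical for 24 h. Total protein measured in parallel cultures by 0.1% sulforhodamine B staining after 10% TCA fixation, read at 560 nm; bidirectional fit relative to DMSO.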

Read-out in experiment [17]: Interleukin-1 alpha (IL1a), IL1A (gene 3552)
Briefly: BSK_KF3CT_IL1a: BioMAP Diversity Plus: KF3CT Assay for Interleukin-1 alpha (IL1a) Biomarker Activity (AID 2283070). Conditions: primary human keratinocytes with fibroblasts; actives raise or lower the signal. The gist of the method:
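Primary human keratinocyte plus foreskin fibroblast co-culture, dosed and measured at 24 h in 96-well plates. IL-1a level quantified by ELISA; bidirectional fit relative to DMSO.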

Read-out in experiment [18]: TIMP metallopeptidase inhibitor 2 (TIMP2), TIMP2 (gene 7077)
Briefly: BSK_KF3CT_TIMP2: BioMAP Diversity Plus: KF3CT Assay for TIMP metallopeptidase inhibitor 2 (TIMP2) Biomarker Activity (AID 2283071). To be noted: primary human keratinocytes with fibroblasts; actives raise or lower the signal. An outline of the steps:
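Human primary keratinocyte/foreskin fibroblast co-culture dosed with chemical and sampled at 24 h. TIMP-2 levels quantified by ELISA; bidirectional fitting against DMSO negative control as baseline.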

Read-out in experiment [19]: Transforming growth factor beta 1 (TGFb1), TGFB1 (gene 7040)
Description: BSK_KF3CT_TGFb1: BioMAP Diversity Plus: KF3CT Assay for Transforming growth factor beta 1 (TGFb1) Biomarker Activity (AID 2283072). To be noted: primary human keratinocytes with fibroblasts; actives raise or lower the signal. An outline of the steps: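 Human keratinocyte plus foreskin fibroblast primary co-culture, dosed with chemical for 24 h. TGF-b1 quantified by ELISA. Activity fitted bidirectionally against DMSO negative control as baseline.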

Active and inactive are the calls of the source. The calls were made as follows: active = hit-call score of the fitted dose curve at least 0.9, where 1 is the maximum; inactive = score below 0.9.

For orientation: AC50 means the midpoint of the concentration-response curve, whichever way the signal moves. Turning to `C=C[Si](OCC)(OCC)OCC`, the outcome in [1], in experiment [2], in experiment [3], in [4], in experiment [5] and in experiment [7] was inactive. Moreover, the outcome in experiment [8], in [9], in [10], in experiment [11], in experiment [12] and in experiment [13] was inactive. Also, the outcome in [14], in experiment [15], in [16], in experiment [17], in [18] and in experiment [19] was inactive. For the same compound, the AC50 in experiment [6] is 29.2 µM (active).
For `N#Cc1ccc(CC(=NNC(=O)Nc2ccc(OC(F)(F)F)cc2)c2cccc(C(F)(F)F)c2)cc1`, the outcome in experiment [1], in [2], in [3], in [4], in experiment [5] and in [6] was inactive. For the same compound, the result in experiment [7], in experiment [8], in experiment [9], in [10], in [11] and in [12] was inactive. Also, the result in experiment [13], in experiment [14], in [15], in [16] and in [17] was inactive. The AC50 is 2.21 µM (active) in experiment [18] and 0.463 µM (active) in experiment [19].
In the case of `Nc1cc([N+](=O)[O-])ccc1Cl`, the outcome in [1], in experiment [2], in [3], in [4], in experiment [5] and in experiment [6] was inactive. Further, the result in [7], in experiment [8], in [9], in experiment [10], in experiment [11] and in experiment [12] was inactive. The result in [13], in experiment [14], in experiment [15], in experiment [16], in experiment [17] and in [18] was inactive. The result in experiment [19] was inactive.
Take `Cc1ccc(Nc2ccc(O)c3c2C(=O)c2ccccc2C3=O)cc1`: the result in experiment [1], in [2], in experiment [3], in experiment [4], in [5] and in experiment [7] was inactive. Also, the result in [8], in experiment [9], in [10], in experiment [11], in experiment [12] and in experiment [14] was inactive. Also, the outcome in [15], in experiment [16], in experiment [17], in [18] and in experiment [19] was inactive. Besides, the concentration at half-maximal activity (AC50) in experiment [6] is 2.4 µM (active); in experiment [13], 1.61 µM (active).
As to `CCCCC/C=C/C=C/C=O`, the AC50 in experiment [1] is 14.5 µM (active); in experiment [2], 32.9 µM (active); in experiment [3], 20 µM (active); in experiment [5], 30.1 µM (active); in [6], 4.99 µM (active); in experiment [7], 10.7 µM (active). For the same compound, the AC50 was 12.7 µM (active) in experiment [8]; 12.7 µM (active) in [9]; 25.1 µM (active) in [10]; 20 µM (active) in experiment [11]; 6.87 µM (active) in experiment [12]; 8.82 µM (active) in experiment [13]. Further, the AC50 in [14] is 29.3 µM (active); in [15], 29.4 µM (active); in [16], 32.6 µM (active); in [17], 29.5 µM (active); in experiment [18] it was 24.3 µM (active); in experiment [19], 9.27 µM (active). Also, in experiment [4], the outcome was inactive.
For the compound `O=C1CCCCCCCCCCCCCCO1`, the outcome in [1], in [4], in experiment [5], in experiment [8], in experiment [9] and in experiment [10] was inactive. In addition, the outcome in [11], in experiment [12], in [15], in experiment [16] and in [17] was inactive. For the same compound, the half-maximal activity concentration (AC50) in experiment [2] is 31.9 µM (active); in experiment [3] it was 28 µM (active); in experiment [6] it was 2.99 µM (active); in experiment [7], 9.4 µM (active); in [13], 20 µM (active); in experiment [14], 17.9 µM (active). Also, the AC50 in experiment [18] and in experiment [19] was 20 µM (active) throughout.
